Data as given in the supplement of paper PMC4840960.

What follows are molecules tested on E18 rat cortical neuron-glia co-culture (assay: myelination (MBP fiber length per Olig2+ nucleus), % of 1 µM DAPT response (DMSO = 0) (% of DAPT); higher = more myelination, active = 50 or more). Conditions: 5 µM; treatment time: 8 days (DIV5-DIV13).
Summary of the method: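 Rat cortical co-cultures from E18 tissue were dissociated with papain and plated at 20,000 cells/well on 96-well plates coated with poly-d-lysine/laminin. From DIV5 to DIV13, library compounds were added at 1 or 5 µM in myelination medium. After fixation in 4 % paraformaldehyde, cultures were immunostained for MBP and Olig2 and counterstained with DAPI, and four 10X fields were analysed in each of duplicate wells. The myelination value is the length of continuous straight MBP fibers per Olig2+ nucleus, normalised so that 0.1 % DMSO is 0 and a 1 µM positive control is 100.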

myelination, inactive:
CC(=O)OCC(=O)[C@@]1(O)CC[C@H]2[C@@H]3CCC4=CC(=O)C=C[C@]4(C)[C@H]3[C@@H](O)C[C@@]21C [Prednisolone acetate] -10.6
NC(=O)N1c2ccccc2C=Cc2ccccc21 [Carbamazepine] 2.05
COc1ccccc1OCCNCC(O)COc1cccc2[nH]c3ccccc3c12 (stereo not drawn) [Carvedilol] -16.8
CN(C)CCc1c[nH]c2ccc(C[C@H]3COC(=O)N3)cc12 [Zolmitriptan] -14.6
O=C(O[C@@H]1C[C@@H]2C[C@H]3C[C@H](C1)N2CC3=O)c1c[nH]c2ccccc12 [Dolasetron] -14.7
NC(=O)c1ncn([C@@H]2O[C@H](CO)[C@@H](O)[C@H]2O)n1 [Ribavirin] 4.23
CC1=C(/C=C/C(C)=C/C=C/C(C)=C\C(=O)O)C(C)(C)CCC1 [Isotretinoin] -11.8
NC[C@H]1CC[C@H](C(=O)Oc2ccc(CCC(=O)O)cc2)CC1 [Cetraxate] -18.2
